The source of these data is PubChem BioAssay AID720621 (The Scripps Research Institute Molecular Screening Center, 2013).

Some of the results follow. Activity calls are given as the source filed them.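 How the source made its calls: active means inhibition above the mean of test compounds lying between the control limits plus 3 SD of those (cut at about 14% in these data); inactive means the rest.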

For the experiment, the target named is Fibrinogen beta chain (Homo sapiens) (UniProt P02675). Put plainly: DD(E) binders in alternate-peptide displacement assay, confirmation, counter-screen for fibrin DD(E)-Tn6 binding project, biochemical, fluorescence polarization, human fibrin (AID 720621).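 Further: 0% = median of compound wells and 100% = wells with Aha-Tn7 blocking peptide.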 The settings on record: TRITC-Tn6 fluorescence polarization displacement, at 8.3 µM, active compounds read high, 0% = median of compound wells, not DMSO. For orientation: Counterscreens check selectivity or assay interference.
Sequence of Fibrinogen beta chain (Homo sapiens) (P02675 whole entry, looked up): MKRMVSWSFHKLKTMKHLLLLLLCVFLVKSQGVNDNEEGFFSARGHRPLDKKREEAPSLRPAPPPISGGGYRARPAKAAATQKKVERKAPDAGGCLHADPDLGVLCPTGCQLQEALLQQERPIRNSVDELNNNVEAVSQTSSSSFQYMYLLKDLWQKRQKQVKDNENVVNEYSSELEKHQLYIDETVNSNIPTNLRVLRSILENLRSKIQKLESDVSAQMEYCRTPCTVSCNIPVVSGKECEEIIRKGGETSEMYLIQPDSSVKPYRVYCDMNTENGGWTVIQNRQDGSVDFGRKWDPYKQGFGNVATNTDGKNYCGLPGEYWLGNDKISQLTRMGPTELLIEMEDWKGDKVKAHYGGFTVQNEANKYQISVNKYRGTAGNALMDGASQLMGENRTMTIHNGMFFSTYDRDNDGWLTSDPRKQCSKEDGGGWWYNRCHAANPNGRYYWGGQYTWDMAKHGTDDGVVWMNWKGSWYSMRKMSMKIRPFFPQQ
In the case of `Cc1cc(C)c2nc(NC(=O)C3CCCO3)sc2c1` (stereo unspecified), the inhibition – broadly, the change of the read-out against control, counted positive when it falls – was 9.86% (inactive).
Consider `Cc1ccc(-c2nn(-c3ccccc3)cc2/C=C/C(=O)Nc2cccc(S(N)(=O)=O)c2)cc1`, for which the inhibition is 9.5% (inactive).
With `COc1ccc(Nc2nc(-c3cccnc3)nc3ccccc23)cn1` the figure was 1.38% (inactive).
Regarding `O=C(CCl)NNc1cccc(Cl)n1`, the inhibition is -4.59% (inactive).
For `COc1ccc(N2C(=O)NC(NS(=O)(=O)c3ccc(Cl)cc3)(C(F)(F)F)C2=O)cc1` (stereo unspecified), the inhibition is 9.3% (inactive).
As for `CN1c2ccc(C=O)c3c(C=O)ccc(c23)N(C)C1(C)C`, the inhibition was 1.94% (inactive).
As for `Cc1ccc(-c2nc(C)sc2CC(=O)O)cc1`, the figure is 1.12% (inactive); as for `O=C(NCCNc1ccccc1[N+](=O)[O-])c1ccccc1F`, 1.36% (inactive).
In the case of `CCOC(=O)N1CCN(Cc2nc(N)nc(Nc3ccc(C)cc3)n2)CC1`, the inhibition is -2.92% (inactive).
As for `O=c1cc(Cn2nnc(-c3ccc(Cl)cc3)n2)nc2sccn12`, the figure is 0.44% (inactive).
`Cc1cc2cc(CNC(=O)c3ccc(S(=O)(=O)N4CCOCC4)cc3)ccc2[nH]1`: the inhibition is -5.66% (inactive).
`O=C(Nc1cccc(-c2nc3ccccc3[nH]2)c1)c1ccc(C(=O)Nc2cccc(-c3nc4ccccc4[nH]3)c2)cc1`: the inhibition is 4.67% (inactive).
As for `Cc1cc2ccccc2n1CCNC(=O)COc1ccc2ccccc2c1`, the figure is 4.66% (inactive); as for `CCC1C(=O)NCCN1C(=O)c1ccc2nc(Cc3ccc(OC)cc3)oc2c1` (stereo unspecified), -2.38% (inactive); as for `CCOCC(=O)NCc1ccc2c(c1)cc(C)n2C`, 3.45% (inactive).
With `Cc1nn(C)cc1N1C(=O)c2cccc3c(N)ccc(c23)C1=O` the figure was 12.5% (inactive).
